Assay [1] deals with Plasmodium falciparum Sir2 (PF13_0152, Sir2A). Kind of assay: Plasmodium falciparum Sir2A binding compounds – biochemical, small-molecule microarray, 635 nm fluorescence, primary screen (AID 1098).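 Further: score merges spot fluorescence intensity with its signal-to-noise ratio.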 The settings on record: fluorescence 635 nm, higher = more signal.
Assay [2] can be described thus: probe aDKK1 binding to arrayed compounds – biochemical, biotinylated probe, 635/667 nm fluorescence, primary screen (AID 1099).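 Further: score merges 667nm spot fluorescence with signal to noise across triplicate slides.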 Particulars: small-molecule microarray, higher = more signal.
Assay [3] can be described thus: probe aCHRDL2 binding to arrayed compounds – biochemical, biotinylated probe, 635/667 nm fluorescence, primary screen (AID 1100). Particulars: small-molecule microarray, higher = more signal.
The nature of assay [4]: change in splice reporter luminescence, either direction, cell-based, HEK293, spliceosome inhibition project, primary screen (AID 1101).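 Further: HEK293 cells carrying a splicing-competent luciferase reporter gene; test concentration not given here.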 Particulars: HEK293 splicing luciferase reporter, 24 h, higher = more signal, called active from +8 up or from −8 down. On the technique in general: A reporter such as luciferase makes a cellular process visible.
Assay [5] concerns the target Fibroblast growth factor 10 (Homo sapiens) (UniProt O15520). In words: compounds binding fibroblast growth factor 10 – biochemical, small-molecule microarray, 635 nm fluorescence, primary screen (AID 1102). The settings on record: FGF10 binding, fluorescence 635 nm, higher = more signal.
The test system of assay [6] is glycogen synthase kinase-3 (GSK3A per assay name; protocol says GSK3B). In words: compounds binding glycogen synthase kinase-3 – biochemical, small-molecule microarray, 635 nm fluorescence, GSK3A, primary screen (AID 1103). Further: the record names both GSK3A and GSK3B. Particulars: fluorescence 635 nm, higher = more signal.
The target in assay [7] is Epidermal growth factor receptor (Homo sapiens) (UniProt P00533). Kind of assay: compounds binding epidermal growth factor receptor – biochemical, small-molecule microarray, 635 nm fluorescence, primary screen (AID 1104).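 Further: score merges 667 nm emission intensity with spot signal to noise over triplicate slides.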 The settings on record: EGFR binding, higher = more signal.
For assay [8], the target named is Follistatin-related protein 3 (Homo sapiens) (UniProt O95633). In words: compounds binding follistatin-related protein 3 – biochemical, small-molecule microarray, 635 nm fluorescence, primary screen (AID 1105).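 Further: score merges emission near 667 nm and signal to noise per printed spot across three slides.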 The settings on record: FSTL3 binding, higher = more signal.
The target of assay [9] is Dickkopf-related protein 1 (Homo sapiens) (UniProt O94907). In words: small molecules binding DKK1 protein – biochemical, small-molecule microarray, 635 nm fluorescence scan, primary screen (AID 1106).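 Further: score merges emission near 667 nm with signal to noise over three replicate slides.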 Particulars: higher = more signal.
The test system of assay [10] is Inhibin beta A chain (activin A). Kind of assay: small molecules binding activin A – biochemical, small-molecule microarray, 635 nm fluorescence scan, primary screen (AID 1107).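 Further: mouse activin A protein probed at 4.33 µg/mL on printed slides; score merges bound-protein fluorescence near 667 nm with spot signal-to-noise.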 Particulars: INHBA, higher = more signal.
Assay [11] has as its system Human papillomavirus type 1a protein E7 (residues 44-93). In words: small molecules binding HPV E7 44-93 – biochemical, small-molecule microarray, residues 44-93, 635 nm fluorescence, primary screen (AID 1108).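 Further: E7 fragment applied at 1 µg/mL in TBST for 1 h at 4 C; score combines spot fluorescence with its signal to noise ratio.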 The settings on record: fluorescence 635 nm, higher = more signal.
Assay [12] in a line: hepatitis C replication reporter changes, two-sided – Huh7 cells, luciferase reporter, HCV replication inhibitor project, primary screen (AID 1109).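 Further: huh7 hepatoma cells harbouring a luciferase neomycin HCV replicon reporter; luciferase luminescence as measure of HCV replicon replication; test concentration not given here.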 Particulars: Huh7 HCV replicon luciferase reporter, 48 h; higher = more signal.
The target in assay [13] is Left-right determination factor 2 (Homo sapiens) (UniProt O00292). In words: small molecules binding LEFTY2 protein – biochemical, small-molecule microarray, 635 nm fluorescence scan, primary screen (AID 1110). The settings on record: higher = more signal.
Assay [14] deals with Calmodulin-1 (Homo sapiens) (UniProt P0DP23). In words: small molecules binding calmodulin-1 with EGTA – biochemical, small-molecule microarray, Cy5-labelled CALM1, profiling panel (AID 1111).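 Further: labelled calmodulin applied in Tris saline Tween buffer holding calcium plus EGTA and DTT.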 Particulars: Cy5-CALM1 binding fluorescence, higher = more signal.
The target is the same in assay [15]. Kind of assay: small molecules binding Ca-loaded calmodulin-1 – biochemical, small-molecule microarray, Cy5-labelled CALM1, plus calcium, artefact control for SMM control-protein annotation, profiling panel (AID 1112).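 Further: score merges spot fluorescence with signal to noise from triplicate slides.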 Particulars: Cy5-CALM1 binding fluorescence, higher = more signal.
Assay [16] is described as follows: probe aWnt5a binding to arrayed compounds – biochemical, biotinylated probe, 635/667 nm fluorescence, primary screen (AID 1113).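 Further: score merges 667 nm fluorescence intensity with signal-to-noise per printed feature.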 Particulars: small-molecule microarray, higher = more signal.
Assay [17] is described as follows: probe aShh binding to arrayed compounds – biochemical, biotinylated probe, 635/667 nm fluorescence, primary screen (AID 1114).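 Further: probe is biotin-labelled aShh protein from a stem cell growth factor screen; measures binding of labelled protein to compounds printed on the slide; score merges feature fluorescence at 667 nm with signal-to-noise.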 Particulars: small-molecule microarray, higher = more signal.
Assay [18] in a line: probe aNog binding to arrayed compounds – biochemical, biotinylated probe, 635/667 nm fluorescence, primary screen (AID 1115).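 Further: probe is biotinylated aNog protein used at 0.15 µg/mL for 1 h at 4 C; z-score combines 667 nm fluorescence of each spot with its signal to noise.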 The settings on record: small-molecule microarray, higher = more signal.
Assay [19] addresses Torsin-1A-interacting protein 1 (Homo sapiens) (UniProt Q5JTV8). Kind of assay: compound microarray binding of lysate hLAP1 – cell lysate, small-molecule microarray, COS7 lysate, 635/667 nm fluorescence, primary screen (AID 1116). The settings on record: 635 nm fluorescence, higher = more signal.
Assay [20] addresses Alpha-bungarotoxin (Bungarus multicinctus) (UniProt P60615). Kind of assay: compounds binding labelled alpha-BTX control protein – biochemical, small-molecule microarray, Alexa647 label, 635/667 nm fluorescence, artefact control for SMM control protein annotation, profiling panel (AID 1117). The settings on record: alpha-BTX-A647 binding fluorescence, higher = more signal.

Active and inactive are the calls of the source.

Sequence of Fibroblast growth factor 10 (Homo sapiens) (O15520 whole entry, looked up): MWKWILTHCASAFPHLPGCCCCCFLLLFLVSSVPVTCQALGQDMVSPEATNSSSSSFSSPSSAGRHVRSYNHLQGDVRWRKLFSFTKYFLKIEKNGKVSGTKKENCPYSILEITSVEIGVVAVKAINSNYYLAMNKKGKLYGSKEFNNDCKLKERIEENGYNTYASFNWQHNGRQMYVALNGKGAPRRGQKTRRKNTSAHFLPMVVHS
Sequence of Follistatin-related protein 3 (Homo sapiens) (O95633 whole entry, looked up): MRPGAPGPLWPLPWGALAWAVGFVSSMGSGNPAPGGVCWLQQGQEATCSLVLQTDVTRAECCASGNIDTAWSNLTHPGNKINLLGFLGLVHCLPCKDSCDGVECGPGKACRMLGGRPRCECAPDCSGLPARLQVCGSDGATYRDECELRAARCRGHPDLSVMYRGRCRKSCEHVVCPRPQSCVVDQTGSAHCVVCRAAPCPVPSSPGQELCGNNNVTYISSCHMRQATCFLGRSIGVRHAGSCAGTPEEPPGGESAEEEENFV
Sequence of Dickkopf-related protein 1 (Homo sapiens) (O94907 whole entry, looked up): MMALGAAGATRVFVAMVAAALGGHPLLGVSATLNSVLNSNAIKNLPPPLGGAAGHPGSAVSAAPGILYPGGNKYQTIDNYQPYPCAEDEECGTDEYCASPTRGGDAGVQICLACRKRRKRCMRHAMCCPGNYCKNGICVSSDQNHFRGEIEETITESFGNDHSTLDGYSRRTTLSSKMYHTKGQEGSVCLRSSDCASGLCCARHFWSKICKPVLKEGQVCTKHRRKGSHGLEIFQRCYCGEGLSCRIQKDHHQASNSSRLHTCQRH
Sequence of Alpha-bungarotoxin (Bungarus multicinctus) (P60615 whole entry, looked up): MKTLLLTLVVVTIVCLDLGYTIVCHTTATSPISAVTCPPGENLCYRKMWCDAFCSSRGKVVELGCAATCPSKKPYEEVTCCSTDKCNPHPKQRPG
Sequence of Epidermal growth factor receptor (Homo sapiens) (P00533 whole entry, looked up): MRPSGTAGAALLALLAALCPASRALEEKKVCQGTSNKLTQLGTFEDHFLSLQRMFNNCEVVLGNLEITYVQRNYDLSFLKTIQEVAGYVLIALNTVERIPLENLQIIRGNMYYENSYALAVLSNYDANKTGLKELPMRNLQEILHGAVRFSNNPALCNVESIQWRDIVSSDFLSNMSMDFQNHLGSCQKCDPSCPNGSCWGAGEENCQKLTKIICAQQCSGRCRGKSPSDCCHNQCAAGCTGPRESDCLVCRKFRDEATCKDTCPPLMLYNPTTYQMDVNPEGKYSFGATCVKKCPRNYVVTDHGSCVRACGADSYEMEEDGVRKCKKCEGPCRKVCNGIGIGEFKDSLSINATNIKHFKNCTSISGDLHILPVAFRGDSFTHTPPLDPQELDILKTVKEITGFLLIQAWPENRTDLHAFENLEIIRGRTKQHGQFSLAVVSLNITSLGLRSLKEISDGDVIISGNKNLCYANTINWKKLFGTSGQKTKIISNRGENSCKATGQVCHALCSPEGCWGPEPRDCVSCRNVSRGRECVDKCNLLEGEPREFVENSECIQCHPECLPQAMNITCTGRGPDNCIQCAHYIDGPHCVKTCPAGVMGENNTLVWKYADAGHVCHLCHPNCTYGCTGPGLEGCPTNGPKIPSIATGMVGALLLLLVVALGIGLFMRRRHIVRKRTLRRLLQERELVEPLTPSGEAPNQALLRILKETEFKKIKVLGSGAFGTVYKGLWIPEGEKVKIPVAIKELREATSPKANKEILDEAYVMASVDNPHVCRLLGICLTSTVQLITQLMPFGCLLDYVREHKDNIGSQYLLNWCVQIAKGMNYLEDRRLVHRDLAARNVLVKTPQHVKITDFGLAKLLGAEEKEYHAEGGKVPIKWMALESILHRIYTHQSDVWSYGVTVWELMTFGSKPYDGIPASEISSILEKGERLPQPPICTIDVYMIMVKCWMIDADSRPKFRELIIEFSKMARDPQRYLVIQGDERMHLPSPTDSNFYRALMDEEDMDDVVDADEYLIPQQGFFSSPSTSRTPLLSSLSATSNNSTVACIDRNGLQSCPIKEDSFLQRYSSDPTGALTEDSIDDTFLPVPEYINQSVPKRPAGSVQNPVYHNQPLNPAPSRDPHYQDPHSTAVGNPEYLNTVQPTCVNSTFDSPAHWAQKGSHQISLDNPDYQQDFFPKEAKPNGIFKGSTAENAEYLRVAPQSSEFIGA
Sequence of Torsin-1A-interacting protein 1 (Homo sapiens) (Q5JTV8 whole entry, looked up): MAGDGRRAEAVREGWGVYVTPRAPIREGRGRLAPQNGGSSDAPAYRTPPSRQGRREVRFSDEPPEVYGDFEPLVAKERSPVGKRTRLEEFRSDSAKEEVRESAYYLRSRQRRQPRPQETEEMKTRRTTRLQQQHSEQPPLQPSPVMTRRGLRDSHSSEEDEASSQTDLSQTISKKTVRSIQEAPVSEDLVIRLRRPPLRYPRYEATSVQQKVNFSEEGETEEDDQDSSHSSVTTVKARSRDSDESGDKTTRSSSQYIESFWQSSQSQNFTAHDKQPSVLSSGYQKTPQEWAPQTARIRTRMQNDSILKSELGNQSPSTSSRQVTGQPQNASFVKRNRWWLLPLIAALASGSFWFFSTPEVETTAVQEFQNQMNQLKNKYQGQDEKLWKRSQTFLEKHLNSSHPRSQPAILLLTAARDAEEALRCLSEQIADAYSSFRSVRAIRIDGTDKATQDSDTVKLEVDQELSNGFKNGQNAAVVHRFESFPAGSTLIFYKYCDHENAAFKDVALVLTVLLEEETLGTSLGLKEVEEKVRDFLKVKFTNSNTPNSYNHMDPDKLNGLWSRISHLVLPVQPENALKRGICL
Sequence of Left-right determination factor 2 (Homo sapiens) (O00292 whole entry, looked up): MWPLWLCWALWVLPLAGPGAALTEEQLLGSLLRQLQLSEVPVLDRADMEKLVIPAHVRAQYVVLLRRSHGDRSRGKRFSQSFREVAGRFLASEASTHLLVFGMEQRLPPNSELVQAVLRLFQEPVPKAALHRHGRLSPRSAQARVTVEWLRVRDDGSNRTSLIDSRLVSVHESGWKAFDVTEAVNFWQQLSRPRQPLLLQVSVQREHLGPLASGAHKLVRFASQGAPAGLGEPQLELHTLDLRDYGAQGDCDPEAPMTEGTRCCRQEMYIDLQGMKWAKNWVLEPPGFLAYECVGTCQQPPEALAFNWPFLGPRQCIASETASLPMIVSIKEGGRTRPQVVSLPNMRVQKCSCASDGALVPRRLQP

In the case of `O=c1cccc(-c2ccc3ccccc3c2)o1`, the composite z-score in [1] is -0.271; in [2], 0.216; in assay [3], 0.591; in assay [5] it was -0.0487; in [6], -0.964; in assay [7], 0.0697. In addition, the composite z-score in [8] is -0.0172; in assay [9], -0.139; in assay [10], 1.15; in [11], -0.0853; in [13] it was -0.135; in [14] it was -0.545. Further, the composite z-score is 0.03 in [15]; -0.184 in assay [16]; -0.136 in [17]; -0.219 in [18]; 0.407 in assay [19]; 0.687 in assay [20]. Also, the figures for the z-score in assay [4] and in assay [12] were -0.823 (inactive) and 0.0929, respectively.
As to `CCOC(=O)C1=C[C@@H](C(C)(C)C)N(S(=O)(=O)c2ccc(C)cc2)[C@H]1c1ccc(Cl)c(Cl)c1`, the composite z-score was 1.1 in assay [1]; 0.665 in assay [2]; 0.827 in assay [3]; 0.733 in [5]; 1.3 in assay [6]; 0.481 in assay [7]. Besides, the composite z-score in assay [8] worked out at 0.924; in [9], 0.023; in [10], 0.326; in assay [11] it was 1.34; in [13] it was 0.595; in [14], 1.46. In addition, the composite z-score in [15] was 0.122; in assay [16] it was -0.154; in [17], 0.213; in [18], 0.863; in assay [19], 0.735; in [20], 1.35. Also, the figures for the z-score in assay [4] and in assay [12] were 0.425 (inactive) and -0.501, respectively.
For the compound `CCCNC(=O)[C@@]1(C)c2ccccc2C(=O)N(C(C)C)[C@H]1c1ccc(CO)cc1`, the composite z-score in assay [1] is 1.2; in assay [2] it was 0.695; in assay [3], 1.09; in assay [5], -0.668; in assay [6], -0.743; in assay [7], -1.14. The composite z-score in assay [8] was -0.737; in assay [9], -0.612; in assay [10], -0.105; in assay [11] it was -0.0794; in assay [13] it was -1.28; in [14], -0.58. Moreover, the composite z-score in assay [15] was -0.145; in [16], -0.212; in [17], -0.262; in [18] it was -0.0172; in assay [19], -0.109; in assay [20], -0.731. The z-score in [4] was 0.208 (inactive); in assay [12], -1.99.
Take `CN1C(=O)C2C(C1=O)C1C=C(c3ccc(CO)cc3)C2C(C2CC2)N1Cc1cc2c(cc1Br)OCO2` (stereo not given): the composite z-score is 1.65 in assay [1]; 0.0878 in [2]; 0.886 in assay [3]; 0.966 in assay [5]; 1.14 in assay [6]; 0.482 in assay [7]. In addition, the composite z-score in assay [8] was found to be 1.22; in assay [9], 0.334; in assay [10] it was 1.22; in assay [11], 1.36; in assay [13], 0.72; in assay [14], 1.68. In addition, the composite z-score in assay [15] was 0.6; in assay [16], -0.027; in [17], -0.0866; in assay [18], 1.04; in [19], 2.24; in assay [20], 1.73. The z-score in [4] was 0.0287 (inactive); in assay [12], -1.11.
With `CC(=O)NCCCC[C@@H]1NC(=O)[C@@H]2C[C@H](C(=O)NCCCCCC[N+](C)(C)C)[C@H](c3cccc(OCCO)c3)N2C1=O`, the composite z-score in assay [1] is 1.13; in assay [2], -0.145; in assay [3], -0.0962; in assay [5] it was 1.23; in assay [6] it was 1.27; in assay [7] it was 0.341. Moreover, the composite z-score in assay [8] is 1.25; in [9], 1.45; in [10], 0.811; in assay [11], 1.39; in assay [13], 0.996; in [14] it was -0.145. The composite z-score in assay [15] was -0.711; in assay [16] it was 0.158; in [17] it was 0.0181; in assay [18], -0.0585; in [19], 1.05; in assay [20] it was 1.75. Further, the z-score is -0.0513 (inactive) in [4] and 0.625 in assay [12].
